# Data as given in publication PMC7862700, “An all-to-all approach to the identification of sequence-specific readers for epigenetic DNA modifications on cytosine”.
# Columns and labels:
# Assay in all cases: DAPPL (digital affinity profiling via proximity ligation, sequencing); 10 mM Tris-HCl pH 7.5, 50 mM NaCl, 1 mM DTT, 4% glycerol, room temperature, 30 min; GST-TFs on glutathione beads, 16-mer random dsDNA library, 0.1% formaldehyde crosslink after washing; high values mean tight binding
# Conditions in all cases: protein: recombinant; tags: N-terminal GST; dsDNA, one strand shown
# FLI1 = biological target: T1, FLI1 (Homo sapiens, UniProt Q01543 1-452)
# T1 sequence: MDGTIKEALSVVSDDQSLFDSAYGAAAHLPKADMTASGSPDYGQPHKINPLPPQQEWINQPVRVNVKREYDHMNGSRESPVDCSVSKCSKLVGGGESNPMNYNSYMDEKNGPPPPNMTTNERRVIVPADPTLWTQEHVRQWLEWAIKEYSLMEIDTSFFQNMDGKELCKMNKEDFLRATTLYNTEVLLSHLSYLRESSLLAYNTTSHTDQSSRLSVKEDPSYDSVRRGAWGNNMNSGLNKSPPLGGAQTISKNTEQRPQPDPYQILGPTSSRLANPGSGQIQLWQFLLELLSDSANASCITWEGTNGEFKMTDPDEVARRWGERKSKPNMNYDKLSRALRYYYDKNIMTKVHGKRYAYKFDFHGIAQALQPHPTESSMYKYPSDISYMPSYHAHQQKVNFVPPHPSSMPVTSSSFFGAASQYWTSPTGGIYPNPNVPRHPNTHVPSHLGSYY
# How it was run: (§1)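 In yeast, human transcription factors were expressed with a GST fusion, then pulled down on glutathione beads and given DNA barcodes. Pooled with a tag-only sample, they were exposed to 200 nmole of a 16-mer random double-stranded DNA library (Tris/NaCl/DTT/glycerol buffer, room temperature, 30 min), washed, crosslinked with 0.1% formaldehyde, proximity-ligated using BsaI/T4 ligase for 1 h at 37 °C, PCR-amplified and read on an Illumina NextSeq500. Each hexamer's frequency of reads for a factor, divided by the matching frequency for the tag-only sample, gives the binding signal.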
# ELK1 = biological target: T2, ELK1 (Homo sapiens, UniProt P19419 1-428)
# T2 sequence: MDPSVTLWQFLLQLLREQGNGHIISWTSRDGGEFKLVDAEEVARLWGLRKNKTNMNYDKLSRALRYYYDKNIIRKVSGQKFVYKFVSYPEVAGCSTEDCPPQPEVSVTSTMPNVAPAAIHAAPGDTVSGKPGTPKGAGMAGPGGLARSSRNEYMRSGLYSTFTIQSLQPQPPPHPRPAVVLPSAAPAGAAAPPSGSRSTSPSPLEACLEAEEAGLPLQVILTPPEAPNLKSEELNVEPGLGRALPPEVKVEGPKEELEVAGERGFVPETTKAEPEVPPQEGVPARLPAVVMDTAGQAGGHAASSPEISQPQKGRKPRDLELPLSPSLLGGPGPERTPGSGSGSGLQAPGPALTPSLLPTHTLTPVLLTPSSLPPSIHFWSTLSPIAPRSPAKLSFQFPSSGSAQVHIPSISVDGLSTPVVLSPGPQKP
# How it was run: as §1
# GABPA = biological target: T3, GABPA (Homo sapiens, UniProt Q06546 1-454)
# T3 sequence: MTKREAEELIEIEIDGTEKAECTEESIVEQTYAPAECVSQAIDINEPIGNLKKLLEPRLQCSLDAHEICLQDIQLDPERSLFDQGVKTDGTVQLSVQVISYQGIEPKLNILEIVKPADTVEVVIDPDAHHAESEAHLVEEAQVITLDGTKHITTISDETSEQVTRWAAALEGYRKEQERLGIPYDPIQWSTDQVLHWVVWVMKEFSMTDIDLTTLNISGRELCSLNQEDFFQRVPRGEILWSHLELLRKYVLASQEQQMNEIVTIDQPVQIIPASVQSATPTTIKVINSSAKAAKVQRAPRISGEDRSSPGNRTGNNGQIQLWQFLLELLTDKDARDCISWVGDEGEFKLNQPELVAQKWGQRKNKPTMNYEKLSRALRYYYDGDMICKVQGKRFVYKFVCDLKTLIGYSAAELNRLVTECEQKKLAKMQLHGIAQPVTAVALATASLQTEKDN
# How it was run: as §1
# ELF1 = ELF1 (Homo sapiens, UniProt P32519 1-619)
# Chain of ELF1 (P32519 whole entry): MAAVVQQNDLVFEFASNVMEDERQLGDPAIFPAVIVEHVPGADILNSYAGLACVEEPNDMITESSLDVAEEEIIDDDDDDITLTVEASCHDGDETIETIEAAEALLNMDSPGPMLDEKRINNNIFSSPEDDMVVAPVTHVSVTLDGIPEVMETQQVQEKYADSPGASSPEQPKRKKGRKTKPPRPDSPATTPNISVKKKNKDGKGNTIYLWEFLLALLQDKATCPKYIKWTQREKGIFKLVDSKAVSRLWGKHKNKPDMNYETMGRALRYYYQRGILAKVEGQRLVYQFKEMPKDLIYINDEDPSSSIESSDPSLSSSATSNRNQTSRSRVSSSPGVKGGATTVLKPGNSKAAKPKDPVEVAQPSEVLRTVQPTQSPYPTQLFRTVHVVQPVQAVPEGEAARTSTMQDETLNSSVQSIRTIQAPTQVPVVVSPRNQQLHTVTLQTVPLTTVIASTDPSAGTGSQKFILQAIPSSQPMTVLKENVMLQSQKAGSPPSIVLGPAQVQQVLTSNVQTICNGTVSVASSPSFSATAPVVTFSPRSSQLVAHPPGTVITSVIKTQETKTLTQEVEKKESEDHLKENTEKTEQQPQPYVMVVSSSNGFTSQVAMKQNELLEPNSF
# How it was run: as §1
# EHF = biological target: T4, EHF (Homo sapiens, UniProt Q9NZC4 1-300)
# T4 sequence: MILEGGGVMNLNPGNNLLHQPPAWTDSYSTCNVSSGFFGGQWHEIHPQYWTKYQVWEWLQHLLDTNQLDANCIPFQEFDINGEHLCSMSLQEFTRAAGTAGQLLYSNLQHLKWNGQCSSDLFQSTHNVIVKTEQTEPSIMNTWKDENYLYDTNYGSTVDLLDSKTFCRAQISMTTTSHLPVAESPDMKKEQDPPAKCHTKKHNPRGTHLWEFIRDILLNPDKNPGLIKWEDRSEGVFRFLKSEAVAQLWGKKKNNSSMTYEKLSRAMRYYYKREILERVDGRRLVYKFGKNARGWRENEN
# How it was run: as §1
# ELK3 = biological target: T5, ELK3 (Homo sapiens, UniProt P41970 1-407)
# T5 sequence: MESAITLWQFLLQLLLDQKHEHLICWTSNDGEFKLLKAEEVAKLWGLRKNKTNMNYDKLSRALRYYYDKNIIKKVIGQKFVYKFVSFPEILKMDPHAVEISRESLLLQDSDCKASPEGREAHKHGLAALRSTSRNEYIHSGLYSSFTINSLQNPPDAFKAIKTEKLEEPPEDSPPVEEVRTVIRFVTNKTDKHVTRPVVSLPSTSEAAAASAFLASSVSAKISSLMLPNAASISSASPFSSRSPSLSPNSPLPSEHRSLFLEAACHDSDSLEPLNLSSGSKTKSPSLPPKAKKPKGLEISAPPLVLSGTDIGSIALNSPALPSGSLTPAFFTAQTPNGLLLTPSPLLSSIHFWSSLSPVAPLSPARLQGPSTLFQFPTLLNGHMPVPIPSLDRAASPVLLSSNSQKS
# How it was run: as §1
# FEV = biological target: T6, FEV (Homo sapiens, UniProt Q99581 1-238)
# T6 sequence: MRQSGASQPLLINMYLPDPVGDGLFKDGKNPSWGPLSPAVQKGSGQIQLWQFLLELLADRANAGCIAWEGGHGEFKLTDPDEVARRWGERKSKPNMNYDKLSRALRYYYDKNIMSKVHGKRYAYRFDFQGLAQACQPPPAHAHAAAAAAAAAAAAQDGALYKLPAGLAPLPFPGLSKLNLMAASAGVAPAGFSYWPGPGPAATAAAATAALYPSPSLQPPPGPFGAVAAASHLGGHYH
# How it was run: as §1
# ELF4 = ELF4 (Homo sapiens, UniProt Q99607 1-663)
# Chain of ELF4 (Q99607 whole entry): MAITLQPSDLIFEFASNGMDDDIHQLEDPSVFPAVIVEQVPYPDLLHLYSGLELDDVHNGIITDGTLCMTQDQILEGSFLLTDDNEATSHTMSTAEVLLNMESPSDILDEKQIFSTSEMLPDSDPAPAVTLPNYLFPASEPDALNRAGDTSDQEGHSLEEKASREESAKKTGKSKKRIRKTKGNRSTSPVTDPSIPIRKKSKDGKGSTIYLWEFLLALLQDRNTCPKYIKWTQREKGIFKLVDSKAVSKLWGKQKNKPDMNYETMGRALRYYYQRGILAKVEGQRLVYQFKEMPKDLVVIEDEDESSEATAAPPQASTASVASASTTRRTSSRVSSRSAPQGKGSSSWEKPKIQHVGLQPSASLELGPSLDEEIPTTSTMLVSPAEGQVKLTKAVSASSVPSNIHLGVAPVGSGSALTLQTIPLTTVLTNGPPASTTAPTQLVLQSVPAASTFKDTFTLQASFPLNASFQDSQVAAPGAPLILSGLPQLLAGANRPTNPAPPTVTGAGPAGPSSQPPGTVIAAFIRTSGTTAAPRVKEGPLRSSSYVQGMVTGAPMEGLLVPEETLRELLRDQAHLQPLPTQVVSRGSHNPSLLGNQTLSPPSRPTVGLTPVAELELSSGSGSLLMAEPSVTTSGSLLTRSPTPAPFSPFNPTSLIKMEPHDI
# How it was run: as §1
# ELK4 = biological target: T7, ELK4 (Homo sapiens, UniProt P28324-2 1-405)
# T7 sequence: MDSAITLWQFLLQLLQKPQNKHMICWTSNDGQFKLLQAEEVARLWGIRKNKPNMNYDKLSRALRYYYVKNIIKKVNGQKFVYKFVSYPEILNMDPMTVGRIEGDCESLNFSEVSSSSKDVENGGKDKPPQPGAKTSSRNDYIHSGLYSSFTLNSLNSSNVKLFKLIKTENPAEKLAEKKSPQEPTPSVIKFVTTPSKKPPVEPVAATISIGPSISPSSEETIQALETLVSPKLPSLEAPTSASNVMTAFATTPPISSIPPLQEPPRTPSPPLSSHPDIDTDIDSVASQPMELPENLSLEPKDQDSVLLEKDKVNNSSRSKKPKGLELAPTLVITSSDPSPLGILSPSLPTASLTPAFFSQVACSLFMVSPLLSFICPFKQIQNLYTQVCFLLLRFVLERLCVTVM
# How it was run: as §1
# ERF = biological target: T8, ERF (Homo sapiens, UniProt P50548 1-548)
# T8 sequence: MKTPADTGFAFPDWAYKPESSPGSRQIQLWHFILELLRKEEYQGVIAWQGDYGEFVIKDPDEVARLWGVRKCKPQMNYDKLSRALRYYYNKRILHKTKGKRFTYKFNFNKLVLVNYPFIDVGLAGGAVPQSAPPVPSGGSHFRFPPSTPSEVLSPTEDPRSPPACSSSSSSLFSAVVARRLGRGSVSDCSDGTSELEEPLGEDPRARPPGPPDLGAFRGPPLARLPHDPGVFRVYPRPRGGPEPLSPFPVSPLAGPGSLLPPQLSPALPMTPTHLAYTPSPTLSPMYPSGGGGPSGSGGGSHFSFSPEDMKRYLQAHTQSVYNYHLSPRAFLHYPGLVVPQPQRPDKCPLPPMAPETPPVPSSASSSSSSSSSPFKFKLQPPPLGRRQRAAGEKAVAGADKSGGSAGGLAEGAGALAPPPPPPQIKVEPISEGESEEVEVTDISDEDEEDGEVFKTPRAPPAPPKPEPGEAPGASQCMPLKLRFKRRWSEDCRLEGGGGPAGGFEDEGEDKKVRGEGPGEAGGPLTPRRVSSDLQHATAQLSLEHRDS
# How it was run: as §1
# ETV3L = biological target: T9, ETV3L (Homo sapiens, UniProt Q6ZN32 1-361)
# T9 sequence: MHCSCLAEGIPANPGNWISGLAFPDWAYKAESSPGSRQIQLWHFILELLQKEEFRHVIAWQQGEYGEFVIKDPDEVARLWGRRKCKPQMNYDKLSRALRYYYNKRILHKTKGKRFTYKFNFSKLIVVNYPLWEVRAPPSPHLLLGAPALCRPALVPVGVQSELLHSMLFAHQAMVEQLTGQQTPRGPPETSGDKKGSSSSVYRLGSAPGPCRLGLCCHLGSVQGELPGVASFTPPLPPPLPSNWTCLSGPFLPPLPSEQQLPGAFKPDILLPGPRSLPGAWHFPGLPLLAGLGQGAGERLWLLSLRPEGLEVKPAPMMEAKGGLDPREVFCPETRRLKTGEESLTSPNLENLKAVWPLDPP
# How it was run: as §1
# ETS2 = biological target: T10, ETS2 (Homo sapiens, UniProt P15036 1-469)
# T10 sequence: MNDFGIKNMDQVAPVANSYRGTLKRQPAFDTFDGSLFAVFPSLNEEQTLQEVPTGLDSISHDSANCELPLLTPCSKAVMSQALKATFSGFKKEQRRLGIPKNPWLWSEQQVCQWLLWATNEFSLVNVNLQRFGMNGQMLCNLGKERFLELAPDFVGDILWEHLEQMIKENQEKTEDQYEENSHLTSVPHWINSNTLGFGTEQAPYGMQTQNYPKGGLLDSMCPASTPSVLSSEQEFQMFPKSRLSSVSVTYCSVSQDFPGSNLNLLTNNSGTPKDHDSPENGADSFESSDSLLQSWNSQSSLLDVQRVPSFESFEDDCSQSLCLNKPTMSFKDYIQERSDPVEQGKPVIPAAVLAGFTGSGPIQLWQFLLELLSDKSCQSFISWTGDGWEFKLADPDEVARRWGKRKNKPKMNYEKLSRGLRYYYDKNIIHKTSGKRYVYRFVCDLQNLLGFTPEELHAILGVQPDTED
# How it was run: as §1
# ETV3 = biological target: T11, ETV3 (Homo sapiens, UniProt P41162-2 1-143)
# T11 sequence: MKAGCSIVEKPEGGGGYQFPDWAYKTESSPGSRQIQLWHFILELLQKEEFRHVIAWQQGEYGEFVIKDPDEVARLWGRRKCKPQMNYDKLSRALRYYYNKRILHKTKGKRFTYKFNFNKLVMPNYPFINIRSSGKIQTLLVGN
# How it was run: as §1
sequence,measurement,setting,value
GCCGCA,binding signal,FLI1,"1.01 fold enrichment (6-mer frequency, TF over GST control)"
same,binding signal,ELK1,"1.03 fold enrichment (6-mer frequency, TF over GST control)"
same,binding signal,GABPA,"1.02 fold enrichment (6-mer frequency, TF over GST control)"
same,binding signal,ELF1,"1.04 fold enrichment (6-mer frequency, TF over GST control)"
same,binding signal,EHF,"1.04 fold enrichment (6-mer frequency, TF over GST control)"
same,binding signal,ELK3,"1.04 fold enrichment (6-mer frequency, TF over GST control)"
same,binding signal,FEV,"1.01 fold enrichment (6-mer frequency, TF over GST control)"
same,binding signal,ELF4,"1.04 fold enrichment (6-mer frequency, TF over GST control)"
same,binding signal,ELK4,"1.04 fold enrichment (6-mer frequency, TF over GST control)"
same,binding signal,ERF,"1.07 fold enrichment (6-mer frequency, TF over GST control)"
same,binding signal,ETV3L,"1.04 fold enrichment (6-mer frequency, TF over GST control)"
same,binding signal,ETS2,"1 fold enrichment (6-mer frequency, TF over GST control)"
same,binding signal,ETV3,"1 fold enrichment (6-mer frequency, TF over GST control)"
